In PubChem BioAssay:
The source made the active and inactive calls.

How the values were obtained:
Albumin (Bos taurus) = Albumin (Bos taurus) (UniProt P02769); assay: bovine serum albumin binders on microarray, profiling panel, artefact control for SMM control protein annotation, biochemical, small-molecule microarray, Alexa647 label, 635/667 nm fluorescence (AID 1118); conditions: BSA-A647 binding, fluorescence 635 nm, higher = more signal;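 also: score merges 667 nm emission intensity and signal-to-noise per printed compound spot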
Chain of Albumin (Bos taurus) (P02769 whole entry, looked up): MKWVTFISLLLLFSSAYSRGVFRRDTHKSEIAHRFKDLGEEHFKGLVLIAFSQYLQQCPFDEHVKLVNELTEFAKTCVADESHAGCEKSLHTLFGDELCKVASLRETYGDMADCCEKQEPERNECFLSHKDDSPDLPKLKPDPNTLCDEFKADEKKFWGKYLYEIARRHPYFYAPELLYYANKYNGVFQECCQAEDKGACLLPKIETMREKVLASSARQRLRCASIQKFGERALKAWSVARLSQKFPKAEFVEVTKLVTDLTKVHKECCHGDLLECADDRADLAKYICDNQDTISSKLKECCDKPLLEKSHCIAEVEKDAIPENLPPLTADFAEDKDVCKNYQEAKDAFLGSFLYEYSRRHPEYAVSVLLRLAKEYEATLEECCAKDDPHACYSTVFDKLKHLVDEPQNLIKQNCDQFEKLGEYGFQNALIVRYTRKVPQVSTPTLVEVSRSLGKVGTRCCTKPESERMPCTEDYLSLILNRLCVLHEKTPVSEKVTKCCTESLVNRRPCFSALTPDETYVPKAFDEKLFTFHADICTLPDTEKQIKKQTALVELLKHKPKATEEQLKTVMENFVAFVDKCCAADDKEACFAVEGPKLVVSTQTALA

[1] = small-molecule microarray binders of probe aXIP, primary screen, biochemical, NeuroSMM set, 635/667 nm fluorescence (AID 1119); conditions: higher = more signal, called active from +8 up or from −8 down;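 also: probe is the protein aXip251-270 applied at 1 µg/mL to compound-printed slides; binding of probe to printed compounds measured as 667 nm fluorescence plus signal to noise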
[2] = small-molecule binders of probe aNOTCH3, primary screen, biochemical, small-molecule microarray, 635/667 nm fluorescence (AID 1120); conditions: higher = more signal;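 also: probe is a biotin-tagged antibody raised against NOTCH3 rather than NOTCH3 protein; score merges spot fluorescence near 667 nm with spot signal to noise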
[3] = small-molecule binders of probe aNOTCH2, primary screen, biochemical, small-molecule microarray, 635/667 nm fluorescence (AID 1121); conditions: higher = more signal;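 also: score merges feature fluorescence read at 667 nm with its signal to noise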
[4] = target: Carbonic anhydrase 2 (Homo sapiens) (UniProt P00918); assay: CAII small-molecule binders, profiling panel, biochemical, small-molecule microarray, Alexa647-labelled CAII (AID 1122); conditions: CAII-A647 binding fluorescence, higher = more signal
[5] = COS7 lysate on small-molecule microarray, probe aHis, 635 nm (AID 1123); conditions: COS7 cell lysate, fluorescence, higher = more signal;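 also: z-score combines 667nm fluorescence intensity with signal-to-noise per printed compound spot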
[6] = compound binding in COS7 lysate, probe aLAP1, primary screen, cell lysate, small-molecule microarray (AID 1124); conditions: probe aLAP1, fluorescence, higher = more signal;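 also: lysate comes from COS7 cells expressing LAP1 and is applied at 0.3 µg/mL; score merges spot fluorescence near 667 nm with signal-to-noise over triplicate slides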
Sam68 (KHDRBS1) = assay: Sam68 small-molecule binders, primary screen, biochemical, small-molecule microarray, 635 nm fluorescence (AID 1125); conditions: small-molecule microarray binding, higher = more signal;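 also: score merges 667 nm channel intensity with signal to noise over triplicate slides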
[7] = tested on: Chordin-like protein 2 (CHRDL2); assay: CHRDL2 small-molecule binders, primary screen, biochemical, small-molecule microarray, 635 nm fluorescence (AID 1126); conditions: small-molecule microarray binding, fluorescence 635 nm; higher = more signal;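 also: printed compound slides probed with Chrdl2 protein at 4 µg/mL for 1 h at 4 C; score merges 667 nm emission intensity with signal to noise over three replicate slides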
[8] = target: Concanavalin-A (Canavalia ensiformis) (UniProt P02866); assay: ConA small-molecule binders, primary screen, artefact control for SMM control protein annotation, biochemical, small-molecule microarray, Alexa647 label, 635 nm (AID 1127); conditions: ConA-A647 binding fluorescence, higher = more signal;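 also: z combines 667 nm emission intensity with signal-to-noise across three replicate slides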
Chain of Concanavalin-A (Canavalia ensiformis) (P02866 whole entry, looked up): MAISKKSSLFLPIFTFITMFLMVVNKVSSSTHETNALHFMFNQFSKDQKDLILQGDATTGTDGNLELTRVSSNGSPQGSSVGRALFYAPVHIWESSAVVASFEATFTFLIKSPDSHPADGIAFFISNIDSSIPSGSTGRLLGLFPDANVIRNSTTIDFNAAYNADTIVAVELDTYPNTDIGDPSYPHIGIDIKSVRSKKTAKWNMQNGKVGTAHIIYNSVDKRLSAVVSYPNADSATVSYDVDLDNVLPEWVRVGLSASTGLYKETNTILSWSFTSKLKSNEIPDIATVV

[9] = anti-His antibody binders, primary screen, artefact control for SMM control protein annotation, biochemical, small-molecule microarray, 635 nm fluorescence (AID 1128); conditions: anti-His Alexa647 antibody binding, higher = more signal;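 also: score merges feature fluorescence with signal-to-noise for each printed compound spot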
[10] = tested on: Human papillomavirus type 1a E7 protein (residues 1-88); assay: HPV1a E7 small-molecule binders, primary screen, biochemical, small-molecule microarray, residues 1-88, 635 nm (AID 1129); conditions: small-molecule microarray binding, fluorescence 635 nm; higher = more signal
[11] = target: Focal adhesion kinase 1 (Homo sapiens) (UniProt Q05397); assay: small-molecule microarray binders of FAK, primary screen, biochemical, 635/667 nm fluorescence, BSA, DTT (AID 1130); conditions: PTK2 binding, 635 nm fluorescence, higher = more signal;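 also: composite of spot emission at 667 nm and signal to noise over triplicate slides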
Chain of Focal adhesion kinase 1 (Homo sapiens) (Q05397 whole entry, looked up): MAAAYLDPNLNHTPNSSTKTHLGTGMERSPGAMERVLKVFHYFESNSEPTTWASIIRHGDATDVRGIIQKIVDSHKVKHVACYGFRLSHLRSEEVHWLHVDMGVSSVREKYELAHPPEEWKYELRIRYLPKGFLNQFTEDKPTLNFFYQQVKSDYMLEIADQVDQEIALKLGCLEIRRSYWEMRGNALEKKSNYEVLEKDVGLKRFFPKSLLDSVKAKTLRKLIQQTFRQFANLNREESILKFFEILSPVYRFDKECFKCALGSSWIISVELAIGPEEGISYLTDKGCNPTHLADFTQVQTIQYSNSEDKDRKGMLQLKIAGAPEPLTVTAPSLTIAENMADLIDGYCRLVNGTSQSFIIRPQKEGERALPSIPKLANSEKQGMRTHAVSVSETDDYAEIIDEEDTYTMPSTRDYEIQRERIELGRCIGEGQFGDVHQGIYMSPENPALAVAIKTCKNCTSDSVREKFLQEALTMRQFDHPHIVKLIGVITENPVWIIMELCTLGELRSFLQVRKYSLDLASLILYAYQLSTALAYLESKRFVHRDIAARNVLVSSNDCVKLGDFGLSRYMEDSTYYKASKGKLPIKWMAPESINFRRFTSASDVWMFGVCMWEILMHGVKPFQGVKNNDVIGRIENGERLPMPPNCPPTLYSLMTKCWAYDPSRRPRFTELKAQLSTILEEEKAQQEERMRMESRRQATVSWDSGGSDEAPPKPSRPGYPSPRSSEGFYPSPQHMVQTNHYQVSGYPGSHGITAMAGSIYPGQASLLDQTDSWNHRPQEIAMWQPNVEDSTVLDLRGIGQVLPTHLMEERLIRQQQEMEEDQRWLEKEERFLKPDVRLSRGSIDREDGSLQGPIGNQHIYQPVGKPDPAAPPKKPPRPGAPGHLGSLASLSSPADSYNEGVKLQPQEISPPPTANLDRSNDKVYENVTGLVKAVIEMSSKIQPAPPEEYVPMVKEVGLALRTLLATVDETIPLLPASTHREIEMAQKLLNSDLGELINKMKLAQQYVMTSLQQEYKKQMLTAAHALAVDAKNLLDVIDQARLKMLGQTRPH

[12] = tested on: Fibrinogen (Alexa647-labelled); assay: fibrinogen binders on compound microarrays, profiling panel, artefact control for SMM control-protein annotation, biochemical, small-molecule microarray, 635/667 nm fluorescence (AID 1131); conditions: fibrinogen-A647 binding fluorescence, higher = more signal;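 also: z-score merges 667 nm fluorescence with per-spot signal-to-noise over triplicate slides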
[13] = target: Follistatin (Homo sapiens) (UniProt P19883); assay: follistatin binders on small-molecule microarrays, primary screen, biochemical, small-molecule microarray, 635/667 nm fluorescence (AID 1132); conditions: FST binding, 635 nm fluorescence, higher = more signal
Chain of Follistatin (Homo sapiens) (P19883 whole entry, looked up): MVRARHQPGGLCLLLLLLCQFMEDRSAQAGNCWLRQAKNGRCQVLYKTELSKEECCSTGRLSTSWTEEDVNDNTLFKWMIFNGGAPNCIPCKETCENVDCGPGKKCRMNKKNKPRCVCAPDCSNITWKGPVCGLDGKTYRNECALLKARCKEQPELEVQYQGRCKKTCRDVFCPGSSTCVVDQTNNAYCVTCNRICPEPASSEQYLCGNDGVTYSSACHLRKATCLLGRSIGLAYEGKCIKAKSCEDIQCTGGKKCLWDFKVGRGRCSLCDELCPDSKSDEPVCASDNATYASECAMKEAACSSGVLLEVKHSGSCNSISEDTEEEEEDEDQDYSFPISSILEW

[14] = target: Fibroblast growth factor 2 (Homo sapiens) (UniProt P09038); assay: FGF2 binders on small-molecule microarrays, primary screen, biochemical, small-molecule microarray, 635/667 nm fluorescence (AID 1133); conditions: small-molecule microarray binding, FGF2, fluorescence 635/667; higher = more signal
Chain of Fibroblast growth factor 2 (Homo sapiens) (P09038 whole entry, looked up): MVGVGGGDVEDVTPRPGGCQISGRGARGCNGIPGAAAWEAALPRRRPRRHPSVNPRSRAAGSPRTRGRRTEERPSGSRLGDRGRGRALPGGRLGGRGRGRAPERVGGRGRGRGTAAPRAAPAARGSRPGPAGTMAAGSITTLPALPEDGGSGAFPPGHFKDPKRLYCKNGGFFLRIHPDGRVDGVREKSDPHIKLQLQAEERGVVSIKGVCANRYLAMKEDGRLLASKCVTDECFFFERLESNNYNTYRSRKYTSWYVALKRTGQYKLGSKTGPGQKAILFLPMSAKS

[15] = mitochondrial membrane potential change in A549 cells, profiling panel, cell-based, JC-1 fluorescence, basal, 24 h, 100 nL (AID 1138); conditions: higher = more signal;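 also: A549 lung adenocarcinoma cells under basal conditions with no added stimulus; test concentration not given here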
Lefty1 = Lefty1 binders on small-molecule microarrays, primary screen, biochemical, small-molecule microarray, 635/667 nm fluorescence (AID 1139); conditions: small-molecule microarray binding, fluorescence 635/667; higher = more signal
[16] = tested on: wheat germ agglutinin (Triticum aestivum), Alexa647-labelled; assay: wheat germ agglutinin binders on compound microarrays, profiling panel, artefact control for SMM control-protein annotation, biochemical, small-molecule microarray, 635/667 nm fluorescence (AID 1140); conditions: WGA-A647 binding, 635 nm fluorescence, higher = more signal;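 also: score merges 667 nm feature emission with signal to noise over triplicate slides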
[17] = target: Luciferin 4-monooxygenase (Photinus pyralis) (UniProt P08659); assay: firefly luciferase enzyme inhibitors, primary screen, biochemical, luminescence, purified enzyme, 2006 set (AID 1141); conditions: SteadyGlo luminescence, 30 min, higher = more signal, called active from +8 up or from −8 down;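 also: cell-free assay with purified firefly luciferase at 100 ng per well in PBS; test concentration not given here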
Chain of Luciferin 4-monooxygenase (Photinus pyralis) (P08659 whole entry, looked up): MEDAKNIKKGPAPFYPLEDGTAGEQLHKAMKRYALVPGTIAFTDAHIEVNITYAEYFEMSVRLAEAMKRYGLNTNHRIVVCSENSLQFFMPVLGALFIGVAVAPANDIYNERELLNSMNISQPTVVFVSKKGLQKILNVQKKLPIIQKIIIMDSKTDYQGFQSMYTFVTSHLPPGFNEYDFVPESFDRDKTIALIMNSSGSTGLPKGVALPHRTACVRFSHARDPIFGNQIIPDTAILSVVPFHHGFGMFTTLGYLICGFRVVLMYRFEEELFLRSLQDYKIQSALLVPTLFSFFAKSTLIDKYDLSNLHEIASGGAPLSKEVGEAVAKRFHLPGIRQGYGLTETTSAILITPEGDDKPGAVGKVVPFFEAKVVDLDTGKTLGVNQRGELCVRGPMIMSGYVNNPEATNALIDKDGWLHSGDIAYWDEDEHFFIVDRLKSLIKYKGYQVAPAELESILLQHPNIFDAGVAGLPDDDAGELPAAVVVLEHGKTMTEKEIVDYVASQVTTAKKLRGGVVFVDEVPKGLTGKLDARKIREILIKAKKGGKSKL

| SMILES | composite z-score (Albumin (Bos taurus)) | composite Z-score [1] | composite z-score [2] | composite z-score [3] | composite z-score [4] | composite z-score [5] | composite z-score [6] | composite z-score (Sam68 (KHDRBS1)) | composite z-score [7] | composite z-score [8] | composite z-score [9] | composite z-score [10] | composite z-score [11] | composite z-score [12] | composite z-score [13] | composite z-score [14] | z-score [15] | composite z-score (Lefty1) | composite z-score [16] | z-score [17] |
| --- | --- | --- | --- | --- | --- | --- | --- | --- | --- | --- | --- | --- | --- | --- | --- | --- | --- | --- | --- | --- |
| C=CCOC(=O)[C@@H]1[C@H]2C(=O)O[C@H](c3ccccc3)[C@H](c3ccccc3)N2[C@H](c2ccc(OCCOC(=O)[C@H]3C[C@H]4C(=O)N[C@@H](CCCCN(C)C)C(=O)N4[C@H]3c3cccc(OCCO)c3)cc2)[C@@]12C(=O)Nc1ccccc12 | 0.172 | 0.597 (inactive) | -0.2 | 0.0018 | 0.656 | 0.668 | 0.781 | 0.846 | 0.0523 | 0.682 | 2.06 | -0.246 | 0.0815 | 0.498 | 0.519 | 0.382 | -0.407 | -0.0986 | 0.517 | 0.892 (inactive) |
| O=C(N1CCOCC1)[C@]1(CCS(=O)(=O)c2ccccc2)N=C(c2ccc(OCCCO)cc2)O[C@@H]1c1ccccc1 | 1.03 | 1.35 (inactive) | 0.149 | -0.0256 | 0.441 | 2.86 | 0.473 | 1.31 | -0.62 | 1.21 | 2.94 | 1.23 | 0.99 | 0.996 | 1.25 | 0.23 | 1.1 | -0.588 | 1.29 | -1.55 (inactive) |
| Cc1ccc(S(=O)(=O)N2[C@@H](c3ccccc3)C(C(=O)O)=C[C@H]2C(C)(C)C)cc1 | 1 | 0.882 (inactive) | 0.178 | 0.0458 | 0.756 | 2.82 | 0.827 | 1.3 | -0.301 | 1.17 | 1.43 | 1.18 | 1.31 | 0.651 | 0.804 | -0.0977 | -1.04 | 0.576 | 1.31 | 1.19 (inactive) |
| CCCCCCc1nc(-c2ccc(OC)nc2)c(C)c2c1[Si](C(C)C)(C(C)C)OC2 | -0.854 | 0.268 (inactive) | -0.122 | -0.12 | -0.195 | -0.039 | -0.459 | 0.18 | 0.492 | -0.141 | 0.975 | -0.461 | 0.0484 | -0.52 | 0.553 | 0.0695 | -0.498 | 0.524 | -0.491 | 0.146 (inactive) |
| COC(=O)C(CC#Cc1ccc2c(c1)[C@]1(C(=O)N2)[C@H](c2ccccc2OCCO)N2[C@H](c3ccccc3)[C@H](c3ccccc3)OC(=O)[C@H]2[C@@H]1C(=O)N1CCN(c2ncccn2)CC1)C(=O)OC | 0.706 | 0.156 (inactive) | 0.0052 | -0.132 | 0.23 | 1.18 | 0.309 | 1.31 | 1.1 | 1.11 | 1.48 | 1.22 | 0.13 | 0.927 | 1.04 | 1 | -1.46 | 0.668 | 0.481 | -0.186 (inactive) |
| CCCCC(=C=CC[C@H](O)c1cccc(OCCO)c1)C[C@H](O)c1cc(Cl)cc(Cl)c1O | 0.436 | 0.41 (inactive) | -0.0288 | -0.143 | 0.465 | 0.686 | -0.151 | 1.03 | 0.0963 | 1.04 | 0.172 | 0.559 | -0.0043 | 0.489 | 1.11 | 0.272 | 0.691 | 1.46 | 0.749 | -0.677 (inactive) |
